# Source: the supplement of paper PMC10849652
# Targets with a hit are over-represented here; the source holds about 7,900 in all. About 0.6% of all pairs of compound and target were hits. A number with no mark means an inactive call.
# How the values were obtained:
# Assay in all cases: log2 fold change, soluble protein after heating vs DMSO (PISA); higher = thermal stabilisation; K562 cells, 10 uM, 30 min; active = over 0.2 and 3.5 SD of the protein, either way, in both replicates (recomputed)
# bafetinib = compound: Cc1ccc(NC(=O)c2ccc(CN3CC[C@H](N(C)C)C3)c(C(F)(F)F)c2)cc1Nc1nccc(-c2cncnc2)n1 [bafetinib]
# In short: (§1)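 Aliquots of K562 cells (2×10^6 cells/mL) treated with 10 μM compound for 30 min were heated for 3 min over 48°C-58°C. After pooling and extraction in PBS with 0.5% NP-40 at 4°C, soluble protein from a 21,000xg, 90 min spin was quantified by TMTpro 16plex LC-MS/MS with channel sums equalised. Thermal stability is expressed against control samples, from duplicates, as a log2 fold change.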
# [1] = compound: Cc1cccc(CC(=O)N2CCc3c2ccc(-c2cn(C)c4ncnc(N)c24)c3F)n1
# In short: as §1
# nilotinib = compound: Cc1cn(-c2cc(NC(=O)c3ccc(C)c(Nc4nccc(-c5cccnc5)n4)c3)cc(C(F)(F)F)c2)cn1 [nilotinib]
# In short: as §1
# [2] = compound: Cc1nc(Nc2n[nH]c3c2CN(C(=O)N[C@H](CN(C)C)c2ccccc2)C3(C)C)c2sccc2n1
# In short: as §1
# dasatinib = compound: Cc1nc(Nc2ncc(C(=O)Nc3c(C)cccc3Cl)s2)cc(N2CCN(CCO)CC2)n1 [dasatinib]
# In short: as §1
# [3] = compound: Cc1ncc(-c2ccnc(Nc3ccc(S(C)(=O)=O)cc3)n2)n1C(C)C
# In short: as §1
# [4] = compound: Cn1cc(-c2ccc3c(c2)CCN3C(=O)Cc2cccc(C(F)(F)F)c2)c2c(N)ncnc21
# In short: as §1
# [5] = compound: Cn1cc(-c2ccc3nnc(C(F)(F)c4ccc5ncccc5c4)n3n2)cn1
# In short: as §1
# tipifarnib = compound: Cn1cncc1[C@@](N)(c1ccc(Cl)cc1)c1ccc2c(c1)c(-c1cccc(Cl)c1)cc(=O)n2C [tipifarnib]
# In short: as §1
# mubritinib = compound: FC(F)(F)c1ccc(/C=C/c2nc(COc3ccc(CCCCn4ccnn4)cc3)co2)cc1 [mubritinib]
# In short: as §1
# [6] = compound: NC(=O)Nc1cc(-c2cccc(F)c2)sc1C(=O)N[C@H]1CCCNC1
# In short: as §1
# [7] = compound: NC(=O)c1cnc(N[C@@H]2CCCC[C@@H]2N)nc1Nc1cccc(-n2nccn2)c1
# In short: as §1
# [8] = compound: NC1(c2ccc(-c3nc4ccn5c(=O)[nH]nc5c4cc3-c3ccccc3)cc2)CCC1
# In short: as §1
# [9] = compound: NCC(=O)Nc1ccc(-n2nc(C(F)(F)F)cc2-c2ccc3c(ccc4ccccc43)c2)cc1
# In short: as §1
# entinostat = compound: Nc1ccccc1NC(=O)c1ccc(CNC(=O)OCc2cccnc2)cc1 [entinostat]
# In short: as §1
# vorinostat = compound: O=C(CCCCCCC(=O)Nc1ccccc1)NO [vorinostat]
# In short: as §1
# citarinostat = compound: O=C(CCCCCCNC(=O)c1cnc(N(c2ccccc2)c2ccccc2Cl)nc1)NO [citarinostat]
# In short: as §1
# silmitasertib = compound: O=C(O)c1ccc2c(c1)nc(Nc1cccc(Cl)c1)c1ccncc12 [silmitasertib]
# In short: as §1
# [10] = compound: O=C1NC(=O)C(c2cnc3ccccn23)=C1c1cn2c3c(cc(F)cc13)CN(C(=O)N1CCCCC1)CC2
# In short: as §1
# [11] = compound: c1cc(OCCN2CCCCC2)cc(-c2n[nH]c3ccc(-c4nnc[nH]4)cc23)c1
# In short: as §1
# UniProt Q5JTH9, sequence (Q5JTH9 whole entry, looked up): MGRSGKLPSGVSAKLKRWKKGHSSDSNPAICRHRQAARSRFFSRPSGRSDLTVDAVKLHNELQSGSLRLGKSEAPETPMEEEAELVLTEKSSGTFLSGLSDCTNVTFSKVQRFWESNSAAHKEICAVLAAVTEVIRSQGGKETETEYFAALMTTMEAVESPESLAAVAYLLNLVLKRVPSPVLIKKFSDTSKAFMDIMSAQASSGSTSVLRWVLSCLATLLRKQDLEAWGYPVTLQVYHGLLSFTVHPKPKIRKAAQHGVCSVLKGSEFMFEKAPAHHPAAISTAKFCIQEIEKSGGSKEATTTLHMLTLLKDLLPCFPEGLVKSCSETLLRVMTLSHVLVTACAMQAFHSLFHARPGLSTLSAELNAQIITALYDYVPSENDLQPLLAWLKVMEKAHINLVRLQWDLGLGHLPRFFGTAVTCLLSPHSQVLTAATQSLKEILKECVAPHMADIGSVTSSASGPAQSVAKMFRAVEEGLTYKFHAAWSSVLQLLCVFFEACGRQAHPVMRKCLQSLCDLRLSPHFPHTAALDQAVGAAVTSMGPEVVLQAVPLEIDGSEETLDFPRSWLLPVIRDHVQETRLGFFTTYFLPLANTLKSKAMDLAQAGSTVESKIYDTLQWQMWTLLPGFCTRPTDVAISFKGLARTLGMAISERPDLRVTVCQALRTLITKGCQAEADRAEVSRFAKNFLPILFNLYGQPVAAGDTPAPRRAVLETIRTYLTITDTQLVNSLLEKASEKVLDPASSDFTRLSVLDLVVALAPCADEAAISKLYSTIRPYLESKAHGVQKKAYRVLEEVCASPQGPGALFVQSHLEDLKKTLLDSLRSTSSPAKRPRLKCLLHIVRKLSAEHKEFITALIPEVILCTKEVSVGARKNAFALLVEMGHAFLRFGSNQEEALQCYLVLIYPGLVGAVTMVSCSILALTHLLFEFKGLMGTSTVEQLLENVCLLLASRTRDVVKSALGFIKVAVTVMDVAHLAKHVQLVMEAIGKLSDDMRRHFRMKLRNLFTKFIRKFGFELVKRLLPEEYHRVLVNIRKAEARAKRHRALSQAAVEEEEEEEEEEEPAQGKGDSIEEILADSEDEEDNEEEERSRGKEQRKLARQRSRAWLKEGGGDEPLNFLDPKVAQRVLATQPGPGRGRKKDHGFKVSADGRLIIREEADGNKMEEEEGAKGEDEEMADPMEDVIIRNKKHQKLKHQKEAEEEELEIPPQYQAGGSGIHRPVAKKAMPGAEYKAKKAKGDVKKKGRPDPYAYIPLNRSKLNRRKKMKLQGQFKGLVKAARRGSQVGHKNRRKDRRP
# UniProt O95486, sequence (O95486 whole entry, looked up): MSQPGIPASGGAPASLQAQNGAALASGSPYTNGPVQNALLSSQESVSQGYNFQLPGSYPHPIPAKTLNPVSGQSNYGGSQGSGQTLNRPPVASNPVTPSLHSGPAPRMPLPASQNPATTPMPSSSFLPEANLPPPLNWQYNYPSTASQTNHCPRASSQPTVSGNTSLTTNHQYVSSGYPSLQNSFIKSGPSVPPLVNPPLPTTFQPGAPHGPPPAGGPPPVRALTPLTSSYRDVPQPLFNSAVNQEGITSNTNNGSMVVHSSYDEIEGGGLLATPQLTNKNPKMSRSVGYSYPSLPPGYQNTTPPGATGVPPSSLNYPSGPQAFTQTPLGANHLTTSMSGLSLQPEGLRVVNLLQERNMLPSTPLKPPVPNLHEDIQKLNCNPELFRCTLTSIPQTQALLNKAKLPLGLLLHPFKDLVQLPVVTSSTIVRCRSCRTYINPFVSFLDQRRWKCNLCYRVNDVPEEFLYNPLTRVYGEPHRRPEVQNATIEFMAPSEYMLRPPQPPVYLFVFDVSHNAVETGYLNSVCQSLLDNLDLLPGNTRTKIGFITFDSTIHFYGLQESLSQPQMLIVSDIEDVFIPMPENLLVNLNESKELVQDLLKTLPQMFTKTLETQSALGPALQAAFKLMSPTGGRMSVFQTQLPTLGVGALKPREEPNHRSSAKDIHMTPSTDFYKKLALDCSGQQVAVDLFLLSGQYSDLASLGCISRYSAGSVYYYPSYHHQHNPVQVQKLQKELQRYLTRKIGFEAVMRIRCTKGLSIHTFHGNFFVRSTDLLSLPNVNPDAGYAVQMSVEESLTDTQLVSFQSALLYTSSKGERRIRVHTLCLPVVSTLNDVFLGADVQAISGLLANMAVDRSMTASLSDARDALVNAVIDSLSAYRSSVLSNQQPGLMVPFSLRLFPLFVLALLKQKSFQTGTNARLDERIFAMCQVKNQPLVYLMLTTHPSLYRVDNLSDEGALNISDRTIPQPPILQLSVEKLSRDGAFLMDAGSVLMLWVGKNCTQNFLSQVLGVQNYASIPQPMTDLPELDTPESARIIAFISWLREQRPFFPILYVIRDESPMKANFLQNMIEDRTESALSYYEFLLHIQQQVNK
# UniProt Q9BQY4, sequence (Q9BQY4 whole entry, looked up): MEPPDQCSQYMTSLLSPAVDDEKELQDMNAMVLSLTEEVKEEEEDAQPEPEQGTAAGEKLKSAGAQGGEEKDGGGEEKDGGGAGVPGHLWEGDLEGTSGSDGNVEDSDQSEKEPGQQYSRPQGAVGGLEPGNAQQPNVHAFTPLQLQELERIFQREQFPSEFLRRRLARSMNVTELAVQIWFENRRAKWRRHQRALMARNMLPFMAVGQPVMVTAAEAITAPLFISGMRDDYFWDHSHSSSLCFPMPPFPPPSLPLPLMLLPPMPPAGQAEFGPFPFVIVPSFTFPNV
# UniProt Q06609, sequence (Q06609 whole entry, looked up): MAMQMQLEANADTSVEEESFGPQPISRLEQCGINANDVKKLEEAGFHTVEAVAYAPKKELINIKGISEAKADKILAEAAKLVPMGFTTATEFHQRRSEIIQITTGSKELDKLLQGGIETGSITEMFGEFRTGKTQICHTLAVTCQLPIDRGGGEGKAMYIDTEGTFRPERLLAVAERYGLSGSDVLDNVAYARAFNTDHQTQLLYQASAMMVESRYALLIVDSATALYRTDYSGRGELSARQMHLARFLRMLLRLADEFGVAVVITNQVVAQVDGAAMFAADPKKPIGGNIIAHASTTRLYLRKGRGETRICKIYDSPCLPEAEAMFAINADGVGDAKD
# UniProt Q8TD22, sequence (Q8TD22 whole entry, looked up): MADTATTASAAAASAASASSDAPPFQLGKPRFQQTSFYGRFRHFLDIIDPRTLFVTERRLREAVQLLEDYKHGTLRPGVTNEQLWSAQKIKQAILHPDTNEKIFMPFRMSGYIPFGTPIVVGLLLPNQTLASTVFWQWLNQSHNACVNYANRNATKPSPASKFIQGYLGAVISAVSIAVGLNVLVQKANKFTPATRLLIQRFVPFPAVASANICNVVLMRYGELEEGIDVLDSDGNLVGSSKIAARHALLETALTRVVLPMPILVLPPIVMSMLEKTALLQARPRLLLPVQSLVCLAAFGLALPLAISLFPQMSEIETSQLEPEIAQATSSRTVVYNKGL
# UniProt Q9NX18, sequence (Q9NX18 whole entry, looked up): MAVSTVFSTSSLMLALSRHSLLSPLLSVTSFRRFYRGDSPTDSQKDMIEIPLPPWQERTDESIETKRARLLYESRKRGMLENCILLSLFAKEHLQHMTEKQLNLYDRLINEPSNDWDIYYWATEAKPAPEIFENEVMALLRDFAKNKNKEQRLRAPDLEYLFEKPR
# UniProt Q9P2N5, sequence (Q9P2N5 whole entry, looked up): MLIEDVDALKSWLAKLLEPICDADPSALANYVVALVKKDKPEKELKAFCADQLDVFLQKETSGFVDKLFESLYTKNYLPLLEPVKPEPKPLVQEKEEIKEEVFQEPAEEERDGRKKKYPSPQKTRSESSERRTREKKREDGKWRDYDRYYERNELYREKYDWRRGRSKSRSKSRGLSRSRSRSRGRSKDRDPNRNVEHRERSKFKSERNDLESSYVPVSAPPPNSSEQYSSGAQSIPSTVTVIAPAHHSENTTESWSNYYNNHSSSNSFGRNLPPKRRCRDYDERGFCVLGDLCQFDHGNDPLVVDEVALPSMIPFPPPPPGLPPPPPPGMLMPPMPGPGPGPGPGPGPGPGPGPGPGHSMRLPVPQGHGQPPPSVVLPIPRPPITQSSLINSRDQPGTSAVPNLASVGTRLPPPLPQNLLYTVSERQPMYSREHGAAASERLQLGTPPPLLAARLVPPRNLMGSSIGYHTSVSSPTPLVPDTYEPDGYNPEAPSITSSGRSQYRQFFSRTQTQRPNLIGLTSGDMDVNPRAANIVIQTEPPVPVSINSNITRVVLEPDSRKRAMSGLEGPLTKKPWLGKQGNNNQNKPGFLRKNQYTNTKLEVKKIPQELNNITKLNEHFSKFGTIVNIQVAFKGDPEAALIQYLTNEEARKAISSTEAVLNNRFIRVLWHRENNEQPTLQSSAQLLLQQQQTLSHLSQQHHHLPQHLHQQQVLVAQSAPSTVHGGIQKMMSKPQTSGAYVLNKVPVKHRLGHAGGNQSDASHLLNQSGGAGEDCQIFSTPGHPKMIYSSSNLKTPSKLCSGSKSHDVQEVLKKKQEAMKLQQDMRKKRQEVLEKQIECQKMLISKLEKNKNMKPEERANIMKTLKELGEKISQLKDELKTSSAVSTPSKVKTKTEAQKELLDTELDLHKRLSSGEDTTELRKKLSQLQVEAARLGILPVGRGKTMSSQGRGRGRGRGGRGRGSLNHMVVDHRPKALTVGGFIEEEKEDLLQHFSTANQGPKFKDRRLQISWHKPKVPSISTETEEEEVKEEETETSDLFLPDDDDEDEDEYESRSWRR
# UniProt P40938, sequence (P40938 whole entry, looked up): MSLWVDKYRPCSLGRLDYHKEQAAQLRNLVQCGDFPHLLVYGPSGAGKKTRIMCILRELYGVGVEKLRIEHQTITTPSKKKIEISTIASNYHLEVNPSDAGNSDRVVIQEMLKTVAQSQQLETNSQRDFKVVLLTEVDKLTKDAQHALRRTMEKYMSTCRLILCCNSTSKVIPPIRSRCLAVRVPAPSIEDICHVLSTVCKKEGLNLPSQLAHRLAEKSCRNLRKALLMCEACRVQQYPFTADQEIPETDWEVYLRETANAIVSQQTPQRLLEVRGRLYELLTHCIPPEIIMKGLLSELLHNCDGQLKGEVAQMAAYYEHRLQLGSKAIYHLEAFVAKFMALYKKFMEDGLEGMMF
Target,log2 fold change (bafetinib),log2 fold change [1],log2 fold change (nilotinib),log2 fold change [2],log2 fold change (dasatinib),log2 fold change [3],log2 fold change [4],log2 fold change [5],log2 fold change (tipifarnib),log2 fold change (mubritinib),log2 fold change [6],log2 fold change [7],log2 fold change [8],log2 fold change [9],log2 fold change (entinostat),log2 fold change (vorinostat),log2 fold change (citarinostat),log2 fold change (silmitasertib),log2 fold change [10],log2 fold change [11]
RRP12 (UniProt Q5JTH9),0.01,-0.036,-0.082,0.088,-0.028,0.184,-0.136,-0.123,-0.035,-0.096,0.062,0.188,0.089,0.051,0.081,0.072,-0.064,0.121,0.119,0.216
RPS6KA2 isoform 2 (UniProt Q15349),-0.112,0.15,0.008,-0.571 (active),-0.228,-0.013,0.001,0.021,-0.069,0.085,-0.129,-0.256,-0.269,-0.035,0.067,0.122,0.106,-0.044,-0.056,-0.295
SEC24A (UniProt O95486),-0.018,0.041,-0.126,0.021,-0.121,-0.012,0.008,0.016,-0.005,0.017,-0.015,0,-0.108,-0.016,0.016,0.078,0,0.02,-0.092,-0.013
SLC12A9 (UniProt Q9BXP2),-0.088,0.023,-0.069,0.05,0.057,-0.066,0.008,-0.006,0.025,0.001,0.05,-0.142,-0.313 (active),-0.03,0.021,0.027,0.035,0.017,-0.081,-0.062
RHOXF2 (UniProt Q9BQY4),-0.05,-0.215 (active),0.009,-0.007,0.053,-0.058,0.008,-0.035,0.048,0.06,0.004,0.015,0.039,0.013,-0.002,-0.091,0.006,0.045,-0.023,-0.036
RPS25 (UniProt P62851),0.259,-0.007,0.015,0.174,0.07,-0.032,-0.177,-0.077,0.062,-0.068,-0.043,0.071,0.192,0.053,-0.072,0.032,-0.066,-0.061,0.107,-0.052
SIRT2 (UniProt Q8IXJ6),-0.041,-0.003,0.061,-0.006,-0.032,-0.051,0.104,-0.002,0.027,0.067,-0.048,0.023,-0.07,-0.066,-0.02,-0.039,-0.022,-0.035,-0.035,0.033
SFXN5 (UniProt Q8TD22),-0.3 (active),0.017,-0.052,0.049,0.084,0.134,0.107,0.093,0.022,0.041,-0.043,0.042,-0.072,-0.095,-0.068,0.019,-0.028,-0.003,0.012,0.072
RPS3A (UniProt P61247),0.243,-0.031,0,0.201,0.099,-0.033,-0.127,-0.045,0.096,-0.058,0.01,0.084,0.164,0.035,-0.04,0.041,-0.071,0.017,0.088,-0.131
RAD51 (UniProt Q06609),-0.002,0.021,-0.082,-0.006,-0.009,0.04,0.037,0.003,0.11,-0.017,0.051,-0.019,-0.057,0.031,0.001,0.047,0.018,-0.003,-0.014,-0.012
RBM27 (UniProt Q9P2N5),0.007,0.078,0.019,-0.91 (active),-0.07,-0.07,0.053,0.041,-0.005,0.023,-0.151,-0.015,-0.058,-0.042,0.044,0.125,0.04,-0.078,-0.056,-0.064
RNASET2 (UniProt O00584),-0.261 (active),-0.006,0.016,-0.002,-0.031,-0.034,-0.065,0.027,0.067,0.021,-0.082,-0.114,-0.285 (active),-0.033,-0.012,-0.04,0.074,-0.018,-0.048,-0.102
RFC3 (UniProt P40938),-0.035,0.049,-0.016,-0.017,-0.032,-0.011,0.053,-0.01,-0.051,0.045,-0.001,-0.039,-0.078,-0.023,-0.028,0.028,0.077,-0.006,-0.039,-0.013
RSRC2 (UniProt Q7L4I2),-0.091,-0.091,0,-2.11 (active),0.002,-0.028,-0.007,-0.056,0.012,0.02,-0.05,0.111,-0.001,-0.019,-0.01,-0.029,0.038,-0.13,0.023,-0.034
SDHAF2 (UniProt Q9NX18),-0.083,0.166,-0.02,0.022,0.057,-0.007,0.056,0.017,0.007,0.058,-0.005,0.156,-0.089,-0.007,-0.04,-0.156,-0.026,-0.007,-0.101,-0.015
